Bioassay records (PubChem BioAssay)
A selection: hits, their analogues and other compounds. The true share with any hit is near 3.3%.
CendR NRP1 mod: modulators of CendR peptide binding to human neuropilin-1; O14786; FAM-RPARPAR peptide binding to NRP-1, fluorescence polarization; inhibition, % at 25 µM; 360,000 compounds, 0.85% hits;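 active = inhibition or corrected inhibition above about 18%, plus a signal ratio from 0.5 to 1.5, limit read from the data, passing the limit was not always enough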
HNF4A DNA FP: change in binding of human HNF4 alpha to DNA; HNF4a-FITC DNA binding, fluorescence polarization, 1 h; activity change, % at 10 µM; 360,000 compounds, 0.3% hits; AID 1224865; in the data active = activity change above about 30%, passing the limit was not always enough
CTSL1 counter: cathepsin L1 inhibition, PFM18AAP counter-screen; recombinant F. hepatica cathepsin L1, Z-Leu-Arg-MCA fluorescence; inhibition, % at 5.96 µM; 300,000 compounds, 0.49% hits; AID 1906;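 active = inhibition above the mean of all tested compounds plus 3 SD, set per screening campaign, cut at about 17% in these data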;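 note: 0% = plate median of test compound wells and 100% = 1 µM Z-Phe-Ala-diazomethylketone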
TPT1 inhibitor: inhibitors of Candida albicans tRNA 2'-phosphotransferase TPT1; inhibition, % at 5 µM; AID 1962; 300,000 compounds, 0.81% hits; recombinant caTPT1, FP RNA substrate dephosphorylation;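 active = inhibition above the mean of all tested compounds plus 3 SD, set per screening campaign, cut at about 24% in these data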;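 note: plate controls were DMSO alone for no effect and ferristatin control at 100 nM for full effect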
Rpn11 inh: inhibitors of human proteasome Rpn11; 360,000 compounds, 0.59% hits; O00487; human 26S proteasome, Ub4-pepOG fluorescence polarization; 20S core pre-blocked with epoxomicin; inhibition, % at 20 µM; AID 588493;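 active = inhibition at 20 µM, scaled to each plate's controls, above about 33%, limit read from the data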
Target sequence (O00487 whole entry, looked up): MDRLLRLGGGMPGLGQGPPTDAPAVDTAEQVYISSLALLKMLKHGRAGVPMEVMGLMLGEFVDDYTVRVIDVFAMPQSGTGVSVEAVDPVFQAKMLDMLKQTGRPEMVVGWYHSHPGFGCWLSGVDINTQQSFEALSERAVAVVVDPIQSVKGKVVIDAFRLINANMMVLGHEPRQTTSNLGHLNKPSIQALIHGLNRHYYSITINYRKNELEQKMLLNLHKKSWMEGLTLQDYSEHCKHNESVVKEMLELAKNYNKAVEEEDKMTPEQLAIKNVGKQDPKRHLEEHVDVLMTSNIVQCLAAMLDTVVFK
PHOSPHO1 inh: blocks human PHOSPHO1 phosphatase activity; inhibition, % at 13.3 µM; Q8TCT1; recombinant PHOSPHO1, absorbance phosphatase assay; 290,000 compounds, 1.1% hits; in the data active = inhibition above about 60%
caTPT1 confirm: TPT1 (C. albicans) inhibition, confirmation | recombinant caTPT1, fluorescence polarization, RNase T1 coupled | 2,400 compounds, 74% hits | AID 2149 | shares compounds with TPT1 inhibitor | inhibition, % at 5 µM;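 active = inhibition above the primary screen limit, the mean inhibition of all tested compounds plus 3 SD, cut at about 25% in these data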
RNase T1 counter: blocks Aspergillus oryzae RNase T1, a TPT1 counter-screen; shares compounds with TPT1 inhibitor; RNase T1 cleavage, fluorescence polarization, 1536-well; inhibition, % at 5 µM; 2,400 compounds, 83% hits; AID 2153;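 active = inhibition above the solvent-only control well mean plus 3 SD, limit set per screening run, cut at about 23% in these data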;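 note: plate controls were DMSO wells with enzyme for no effect and wells without RNase T1 for full effect; inhibitors block cleavage so intact labeled substrate keeps polarization high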
Target sequence (P00651 whole entry, looked up): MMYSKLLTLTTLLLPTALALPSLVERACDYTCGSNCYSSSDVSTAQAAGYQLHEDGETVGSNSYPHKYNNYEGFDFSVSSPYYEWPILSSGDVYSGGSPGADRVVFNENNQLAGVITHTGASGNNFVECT
* marks the source's active call; other numbers are inactive results.

`COc1ccc(O)c(/C=c2/sc3nc4cc(C)c(C)cc4n3c2=O)c1` gave CendR NRP1 mod -2.8, HNF4A DNA FP -1.1, Rpn11 inh -9.9 and PHOSPHO1 inh 36.3.
COc1nc(-c2ccccc2)c2c(c1C#N)CC(C)(C)OC2 was read as CendR NRP1 mod -1.6, HNF4A DNA FP 0.4, CTSL1 counter 3.0, TPT1 inhibitor 7.7, Rpn11 inh 0.7 and PHOSPHO1 inh -4.2.
`O=C(O)CCCCCN1C(=O)/C(=C\c2ccc(-c3ccc(Cl)cc3)o2)SC1=S` gave CendR NRP1 mod -189.0, HNF4A DNA FP 100.5, CTSL1 counter -0.1, TPT1 inhibitor 27.2*, PHOSPHO1 inh -1.5, caTPT1 confirm 65.2* and RNase T1 counter 80.5*.
Screening CC(C)C1N=C(c2ccc3c(c2)OCO3)CC(c2ccccc2O)N1 (centres undefined) returned CendR NRP1 mod 6.2, HNF4A DNA FP 6.1, CTSL1 counter -2.2, TPT1 inhibitor -2.4, Rpn11 inh -7.8 and PHOSPHO1 inh -6.3.
For COc1ccc(C(=O)/C=C/Nc2ccc(S(=O)(=O)Nc3cc(OC)nc(OC)n3)cc2)c(OC)c1 the results were CendR NRP1 mod -36.7, HNF4A DNA FP 10.8, CTSL1 counter -2.4, TPT1 inhibitor 36.1*, Rpn11 inh 30.2, PHOSPHO1 inh 1.5, caTPT1 confirm 38.9* and RNase T1 counter 49.5*.
For O=C1CN(CC(=O)Nc2cccc(Cl)c2Cl)c2ccccc2N1 the results were CendR NRP1 mod -62.6, HNF4A DNA FP 35.4*, CTSL1 counter -2.3, TPT1 inhibitor 33.9*, PHOSPHO1 inh 52.7, caTPT1 confirm 16.1 and RNase T1 counter 23.9*.
O=C1CC(=O)N(CCNc2ncc(C(F)(F)F)cc2Cl)C(=O)N1 was read as CendR NRP1 mod -27.7, HNF4A DNA FP 17.1, CTSL1 counter -1.8, TPT1 inhibitor 38.3*, Rpn11 inh 18.6, PHOSPHO1 inh 13.5, caTPT1 confirm 23.4 and RNase T1 counter 38.9*.
For CCSc1nnc(-c2ccncc2)o1 the results were CendR NRP1 mod -1.3, HNF4A DNA FP -0.3, CTSL1 counter -2.3, TPT1 inhibitor 1.4, Rpn11 inh 0.9 and PHOSPHO1 inh 51.3.
For Cc1noc(C)c1COc1ccccc1C(=O)N(C)CC(=O)Nc1ccc(Cl)c(Cl)c1 the results were CendR NRP1 mod -6.0, HNF4A DNA FP -2.2, CTSL1 counter 4.5, TPT1 inhibitor -1.5 and Rpn11 inh 1.1.
`COc1ccc(S(=O)(=O)N(CC(=O)N2CCN(C)CC2)c2ccc(C)cc2)cc1Br` gave CendR NRP1 mod 11.8, HNF4A DNA FP -1.6 and Rpn11 inh -2.8.
CCN1c2ccc(S(=O)(=O)N3CCOCC3)cc2N(Cc2ccc(OC)cc2)C1C (centres undefined) was read as CendR NRP1 mod -24.2, HNF4A DNA FP 4.0, CTSL1 counter 1.8, TPT1 inhibitor 31.9*, Rpn11 inh 10.0, PHOSPHO1 inh 42.6, caTPT1 confirm 48.3* and RNase T1 counter 59.4*.
For O=C(Nc1ccn(-c2ccccc2)n1)c1ccccc1Br the results were CendR NRP1 mod 4.5, HNF4A DNA FP 3.1, CTSL1 counter 2.8, TPT1 inhibitor 33.5*, Rpn11 inh -0.1, PHOSPHO1 inh -13.9, caTPT1 confirm 4.2 and RNase T1 counter 9.6.
For CC(c1ccccc1)C1C(C#N)=C(N)SC(N)=C1C#N (centres undefined) the results were CendR NRP1 mod -6.1, HNF4A DNA FP -0.1, CTSL1 counter -2.3, TPT1 inhibitor -1.1, Rpn11 inh 6.4 and PHOSPHO1 inh 19.4.
Nc1c(C(=O)Nc2nccs2)sc2nc(-c3cccs3)cc(C(F)(F)F)c12 was read as CendR NRP1 mod 128.4, HNF4A DNA FP 60.6, CTSL1 counter -3.3, TPT1 inhibitor 30.9*, PHOSPHO1 inh 58.0, caTPT1 confirm 28.7* and RNase T1 counter 41.2*.
